Measurements taken from the supplement of paper PMC10849652.
Of roughly 8,800 targets only a part is listed; those with a hit were picked by preference. About 0.5% of all pairs of compound and target were hits.

Key:
Assay in all cases: log2 fold change, soluble protein after heating vs DMSO (PISA); higher = thermal stabilisation; K562 lysate, 10 uM; active = over 0.2 and 3.5 SD of the protein, either way, in both replicates (recomputed)
ibrutinib = compound: C=CC(=O)N1CCC[C@@H](n2nc(-c3ccc(Oc4ccccc4)cc3)c3c(N)ncnc32)C1 [ibrutinib]
Procedure, shortened: (§1)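 Quantification was by TMTpro 16plex LC-MS/MS with equalised channel sums, applied to the supernatant after 21,000xg for 90 min. Samples were crude K562 extract at 1 mg/mL protein in PBS pH 7.4 with 1 mM MgCl2, treated with 10 μM compound for 30 min, heated for 3 min across 48°C-58°C, pooled and brought to 0.5% NP-40 at 4°C. Values are log-two fold changes in thermal stability relative to solvent controls, from duplicates.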

[1] = compound: CC(=O)c1cnc2ccc(-c3cc(Cl)c(O)c(Cl)c3)nc2c1N[C@H]1CC[C@H](CN(C)C)CC1
Procedure, shortened: as §1

ralimetinib = compound: CC(C)(C)Cn1c(N)nc2ccc(-c3[nH]c(C(C)(C)C)nc3-c3ccc(F)cc3)nc21 [ralimetinib]
Procedure, shortened: as §1

[2] = compound: CC(C)(O)CC(=O)NCCn1ccc2ncnc(Nc3ccc(Oc4cccc(C(F)(F)F)c4)c(Cl)c3)c21
Procedure, shortened: as §1

[3] = compound: CC(C)C1=C2N=C(C=C(N2N=C1)NCC3=CC=CC=C3)NCCCCCCN
Procedure, shortened: as §1

[4] = compound: CC1=C(C(CC(=O)N1)C2=CC=C(C=C2)C(F)(F)F)C(=O)NC3=C(C=C4C(=C3)C=NN4)F
Procedure, shortened: as §1

[5] = compound: CC1=C(C2=C(C=C1)C(=O)C3=CC=CC=C3N2CCCN)C
Procedure, shortened: as §1

[6] = compound: CC1=C(C=C(C=C1)NC(=O)C2=CC(=CC=C2)C(C)(C)C#N)NC3=CC4=C(C=C3)N=CN(C4=O)C
Procedure, shortened: as §1

[7] = compound: CC1=C(C=C(C=C1)NC(=O)C2=CC(=CC=C2)N(C)C)NC(=O)C3=CC=C(C=C3)O
Procedure, shortened: as §1

[8] = compound: CC1=CC=C(C=C1)SC2=C3C=C(SC3=CN=C2)C(=O)N
Procedure, shortened: as §1

vemurafenib = compound: CCCS(=O)(=O)Nc1ccc(F)c(C(=O)c2c[nH]c3ncc(-c4ccc(Cl)cc4)cc23)c1F [vemurafenib]
Procedure, shortened: as §1

[9] = compound: CCCS(=O)(=O)Nc1ccc(F)c(C(=O)c2c[nH]c3ncc(Cl)cc23)c1F
Procedure, shortened: as §1

barasertib = compound: CCN(CCCOc1ccc2c(Nc3cc(CC(=O)Nc4cccc(F)c4)[nH]n3)ncnc2c1)CCOP(=O)(O)O [barasertib]
Procedure, shortened: as §1

[10] = compound: CC[C@@H]1C(=O)N(C)c2cnc(Nc3ccc(C(=O)NC4CCN(C)CC4)cc3OC)nc2N1C1CCCC1
Procedure, shortened: as §1

volasertib = compound: CC[C@@H]1C(=O)N(C)c2cnc(Nc3ccc(C(=O)N[C@H]4CC[C@H](N5CCN(CC6CC6)CC5)CC4)cc3OC)nc2N1C(C)C [volasertib]
Procedure, shortened: as §1

[11] = compound: CCn1c(C(=O)N(C2CC2)C2CC2)cc2c3c(ncn3C)c(Nc3cc(C)n(C)n3)nc21
Procedure, shortened: as §1

[12] = compound: CCn1cc(-c2ccnc3[nH]c(-c4cccc(CN(C)C)c4)cc23)c(-c2ccc(NC(=O)N(C)C)cc2)n1
Procedure, shortened: as §1

[13] = compound: CN1CCC(CNc2ccc3ncc(-c4cccc(OC(F)(F)F)c4)n3n2)CC1
Procedure, shortened: as §1

saracatinib = compound: CN1CCN(CCOc2cc(OC3CCOCC3)c3c(Nc4c(Cl)ccc5c4OCO5)ncnc3c2)CC1 [saracatinib]
Procedure, shortened: as §1

sotrastaurin = compound: CN1CCN(c2nc(C3=C(c4c[nH]c5ccccc45)C(=O)NC3=O)c3ccccc3n2)CC1 [sotrastaurin]
Procedure, shortened: as §1

Measured: log2 fold change

SPATS2 (UniProt Q86XZ4)
inactive: ibrutinib -0.06 | [1] -0.069 | ralimetinib -0.018 | [2] 0.03 | [3] 0.111 | [4] 0.077 | [5] -0.061 | [6] -0.007 | [7] -0.046 | [8] -0.001 | vemurafenib -0.013 | [9] 0.032 | barasertib 0.071 | [10] -0.175 | volasertib -0.041 | [11] 0.128 | [12] 0.144 | [13] 0.038 | saracatinib -0.12 | sotrastaurin 0.031

SNRPD3 (UniProt P62318)
Chain of UniProt P62318 (P62318 whole entry, looked up): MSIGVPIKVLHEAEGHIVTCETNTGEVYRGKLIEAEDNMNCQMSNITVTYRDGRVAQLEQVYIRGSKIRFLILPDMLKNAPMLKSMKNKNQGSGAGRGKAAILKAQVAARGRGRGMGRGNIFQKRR
inactive: ibrutinib -0.033 | [1] 0.035 | ralimetinib 0.067 | [2] -0.018 | [3] -0.05 | [4] 0.017 | [5] 0.019 | [6] -0.012 | [7] -0.004 | [8] -0.008 | vemurafenib 0.022 | [9] -0.012 | barasertib -0.006 | [10] -0.049 | volasertib -0.004 | [11] 0.052 | [12] -0.254 | [13] 0.135 | saracatinib 0.046 | sotrastaurin 0.024

SLC16A1 (UniProt P53985)
Chain of UniProt P53985 (P53985 whole entry, looked up): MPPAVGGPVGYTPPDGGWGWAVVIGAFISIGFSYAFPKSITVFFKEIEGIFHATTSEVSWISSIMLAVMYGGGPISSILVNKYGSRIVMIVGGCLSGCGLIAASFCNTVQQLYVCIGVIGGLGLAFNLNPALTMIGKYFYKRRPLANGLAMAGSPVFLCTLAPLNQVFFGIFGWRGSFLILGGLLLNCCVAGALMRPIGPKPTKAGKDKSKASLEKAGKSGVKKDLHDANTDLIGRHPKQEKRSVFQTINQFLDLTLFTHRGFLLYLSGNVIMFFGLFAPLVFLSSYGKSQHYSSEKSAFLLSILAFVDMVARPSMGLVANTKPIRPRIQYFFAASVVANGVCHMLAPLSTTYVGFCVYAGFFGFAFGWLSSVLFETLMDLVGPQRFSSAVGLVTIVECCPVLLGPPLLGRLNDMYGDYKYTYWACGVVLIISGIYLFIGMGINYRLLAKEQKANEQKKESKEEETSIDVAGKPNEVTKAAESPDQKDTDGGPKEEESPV
inactive: ibrutinib -0.023 | [1] 0.002 | ralimetinib 0.015 | [2] 0.015 | [3] 0.003 | [4] -0.039 | [5] -0.03 | [6] 0.042 | [7] 0 | [8] -0.006 | vemurafenib 0.026 | [9] -0.015 | barasertib -0.051 | [10] 0.07 | volasertib 0.043 | [11] -0.034 | saracatinib -0.003 | sotrastaurin 0.02
active: [12] -0.419 | [13] 0.256

SSU72 (UniProt Q9NP77)
Chain of UniProt Q9NP77 (Q9NP77 whole entry, looked up): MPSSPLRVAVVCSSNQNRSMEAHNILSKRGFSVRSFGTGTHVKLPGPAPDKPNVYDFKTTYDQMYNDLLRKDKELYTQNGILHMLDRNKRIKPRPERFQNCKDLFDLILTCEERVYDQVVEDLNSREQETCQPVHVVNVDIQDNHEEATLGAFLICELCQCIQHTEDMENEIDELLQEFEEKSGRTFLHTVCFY
active: [12] -0.325
inactive: ibrutinib 0.075 | [1] 0.031 | ralimetinib 0.026 | [2] -0.002 | [3] 0.038 | [4] -0.018 | [5] 0.025 | [6] 0.001 | [7] 0.015 | [8] 0.03 | vemurafenib -0.018 | [9] 0.001 | barasertib 0.018 | [10] -0.064 | volasertib -0.045 | [11] -0.049 | [13] 0.171 | saracatinib -0.001 | sotrastaurin 0.018

SYNRG (UniProt Q9UMZ2)
inactive: ibrutinib -0.023 | [1] -0.028 | ralimetinib -0.016 | [2] -0.083 | [3] 0.015 | [4] -0.019 | [5] -0.018 | [6] -0.042 | [7] 0.022 | [8] -0.052 | vemurafenib -0.006 | [9] 0.022 | barasertib 0.015 | [10] 0.037 | volasertib 0 | [11] -0.019 | [12] 0.017 | [13] -0.1 | saracatinib 0.013 | sotrastaurin -0.009

SLC26A6 (UniProt Q9BXS9)
Chain of UniProt Q9BXS9 (Q9BXS9 whole entry, looked up): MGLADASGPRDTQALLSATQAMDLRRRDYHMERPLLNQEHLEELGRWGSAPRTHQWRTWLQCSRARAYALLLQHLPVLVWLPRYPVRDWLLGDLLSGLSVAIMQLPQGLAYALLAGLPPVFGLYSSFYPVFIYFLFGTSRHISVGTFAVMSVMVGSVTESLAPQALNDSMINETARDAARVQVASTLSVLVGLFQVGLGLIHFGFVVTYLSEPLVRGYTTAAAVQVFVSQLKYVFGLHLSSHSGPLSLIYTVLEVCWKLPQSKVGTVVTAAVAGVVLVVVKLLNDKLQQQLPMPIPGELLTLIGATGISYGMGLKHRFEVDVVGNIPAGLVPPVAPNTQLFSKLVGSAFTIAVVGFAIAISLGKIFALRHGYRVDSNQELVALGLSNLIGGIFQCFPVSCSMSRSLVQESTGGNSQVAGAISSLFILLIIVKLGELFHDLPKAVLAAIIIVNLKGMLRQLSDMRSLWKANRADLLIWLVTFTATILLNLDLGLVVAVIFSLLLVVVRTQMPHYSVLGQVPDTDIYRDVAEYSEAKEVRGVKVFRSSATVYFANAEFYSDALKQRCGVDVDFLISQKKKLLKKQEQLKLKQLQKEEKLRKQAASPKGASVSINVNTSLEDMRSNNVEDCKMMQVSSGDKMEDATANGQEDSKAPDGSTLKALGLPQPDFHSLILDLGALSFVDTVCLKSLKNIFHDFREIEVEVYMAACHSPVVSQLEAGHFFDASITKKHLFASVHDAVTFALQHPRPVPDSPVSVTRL
active: barasertib 0.421
inactive: ibrutinib -0.242 | [1] 0.018 | ralimetinib 0.019 | [2] -0.056 | [3] -0.05 | [4] -0.157 | [5] -0.022 | [6] 0.017 | [7] 0.033 | [8] -0.056 | vemurafenib 0.106 | [9] 0.086 | [10] 0.055 | volasertib 0.008 | [11] 0.017 | [12] -0.095 | [13] 0.036 | saracatinib -0.126 | sotrastaurin 0.005

STK39 (UniProt Q9UEW8)
inactive: ibrutinib -0.114 | [1] 0.011 | ralimetinib 0.012 | [2] -0.041 | [3] -0.015 | [4] 0.007 | [5] -0.045 | [6] -0.02 | [7] 0.037 | [8] -0.019 | vemurafenib 0.002 | [9] 0.01 | barasertib 0.012 | [10] -0.046 | volasertib -0.048 | [11] 0.001 | [12] -0.013 | [13] -0.027 | saracatinib -0.002 | sotrastaurin 0.02

TARDBP (UniProt Q13148)
Chain of UniProt Q13148 (Q13148 whole entry, looked up): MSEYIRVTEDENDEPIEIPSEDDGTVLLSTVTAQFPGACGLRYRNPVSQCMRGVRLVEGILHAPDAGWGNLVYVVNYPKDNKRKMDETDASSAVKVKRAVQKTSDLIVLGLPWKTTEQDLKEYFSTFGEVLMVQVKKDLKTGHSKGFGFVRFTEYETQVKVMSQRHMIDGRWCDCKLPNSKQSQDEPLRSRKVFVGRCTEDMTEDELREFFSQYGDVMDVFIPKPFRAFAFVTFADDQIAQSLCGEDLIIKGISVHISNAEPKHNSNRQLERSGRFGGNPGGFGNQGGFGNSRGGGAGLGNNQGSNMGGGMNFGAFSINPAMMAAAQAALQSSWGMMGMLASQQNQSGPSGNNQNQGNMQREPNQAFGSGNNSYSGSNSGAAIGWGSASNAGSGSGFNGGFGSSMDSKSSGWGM
inactive: ibrutinib -0.161 | [1] 0.052 | ralimetinib -0.004 | [2] -0.076 | [3] 0.015 | [4] 0.019 | [5] 0.068 | [6] -0.059 | [7] 0.01 | [8] 0.019 | vemurafenib 0.027 | [9] 0.016 | barasertib 0.151 | [10] 0.007 | volasertib -0.125 | [11] 0.169 | [12] -0.008 | [13] -0.069 | saracatinib 0.058 | sotrastaurin -0.032

TANGO6 (UniProt Q9C0B7)
Chain of UniProt Q9C0B7 (Q9C0B7 whole entry, looked up): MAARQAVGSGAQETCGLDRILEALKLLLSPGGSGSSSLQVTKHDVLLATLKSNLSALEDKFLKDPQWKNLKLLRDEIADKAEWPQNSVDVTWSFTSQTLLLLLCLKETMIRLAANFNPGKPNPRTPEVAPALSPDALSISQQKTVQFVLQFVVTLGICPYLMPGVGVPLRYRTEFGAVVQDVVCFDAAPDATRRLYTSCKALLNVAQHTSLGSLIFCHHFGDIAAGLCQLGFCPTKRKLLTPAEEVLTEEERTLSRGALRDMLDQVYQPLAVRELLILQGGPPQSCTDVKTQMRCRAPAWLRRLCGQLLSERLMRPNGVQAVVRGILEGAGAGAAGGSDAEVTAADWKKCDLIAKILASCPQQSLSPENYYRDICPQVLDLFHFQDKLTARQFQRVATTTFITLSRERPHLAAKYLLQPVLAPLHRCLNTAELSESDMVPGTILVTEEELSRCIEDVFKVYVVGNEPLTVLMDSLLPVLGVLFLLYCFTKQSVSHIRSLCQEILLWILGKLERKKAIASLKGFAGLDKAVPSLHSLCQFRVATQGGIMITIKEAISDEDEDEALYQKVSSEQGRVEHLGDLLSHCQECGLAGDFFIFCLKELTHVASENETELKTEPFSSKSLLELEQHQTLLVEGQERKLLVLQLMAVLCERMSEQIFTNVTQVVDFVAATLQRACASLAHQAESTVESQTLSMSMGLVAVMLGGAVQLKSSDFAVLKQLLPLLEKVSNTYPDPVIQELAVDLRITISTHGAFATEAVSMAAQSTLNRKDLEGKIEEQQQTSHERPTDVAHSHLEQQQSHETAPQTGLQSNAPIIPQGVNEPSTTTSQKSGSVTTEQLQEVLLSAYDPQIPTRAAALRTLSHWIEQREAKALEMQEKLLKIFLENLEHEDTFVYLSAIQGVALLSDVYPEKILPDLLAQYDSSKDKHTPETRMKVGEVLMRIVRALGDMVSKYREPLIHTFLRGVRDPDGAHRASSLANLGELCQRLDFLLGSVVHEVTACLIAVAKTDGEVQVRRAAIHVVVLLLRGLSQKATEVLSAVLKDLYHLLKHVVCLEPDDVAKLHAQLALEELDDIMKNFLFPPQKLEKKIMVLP
inactive: ibrutinib -0.056 | [1] 0.039 | ralimetinib 0.023 | [2] 0.02 | [3] -0.067 | [4] -0.028 | [5] -0.017 | [6] -0.013 | [7] -0.02 | [8] -0.011 | vemurafenib 0.062 | [9] -0.113 | barasertib 0.036 | [10] 0.023 | volasertib 0.042 | [11] -0.054 | [12] -0.187 | [13] 0.121 | saracatinib -0.011 | sotrastaurin 0.081

SLC27A4 (UniProt Q6P1M0)
inactive: ibrutinib -0.004 | [1] 0.029 | ralimetinib 0.009 | [2] -0.027 | [3] 0.049 | [4] 0.077 | [5] -0.042 | [6] -0.051 | [7] 0.028 | [8] 0.003 | vemurafenib -0.042 | [9] 0.127 | barasertib -0.015 | [10] -0.028 | volasertib -0.106 | [11] 0 | [12] -0.066 | [13] -0.008 | saracatinib -0.023 | sotrastaurin 0.083

STARD3 isoform 3 (UniProt Q14849)
inactive: ibrutinib 0.039 | [1] 0.044 | ralimetinib -0.074 | [2] -0.018 | [3] 0.011 | [4] 0.033 | [5] -0.072 | [6] 0.073 | [7] 0.021 | [8] 0.028 | vemurafenib 0.029 | [9] 0.054 | barasertib 0.051 | [10] 0.289 | volasertib 0.18 | [11] -0.031 | [12] -0.122 | [13] 0.02 | saracatinib -0.091 | sotrastaurin -0.016

SKA3 (UniProt Q8IX90)
Chain of UniProt Q8IX90 (Q8IX90 whole entry, looked up): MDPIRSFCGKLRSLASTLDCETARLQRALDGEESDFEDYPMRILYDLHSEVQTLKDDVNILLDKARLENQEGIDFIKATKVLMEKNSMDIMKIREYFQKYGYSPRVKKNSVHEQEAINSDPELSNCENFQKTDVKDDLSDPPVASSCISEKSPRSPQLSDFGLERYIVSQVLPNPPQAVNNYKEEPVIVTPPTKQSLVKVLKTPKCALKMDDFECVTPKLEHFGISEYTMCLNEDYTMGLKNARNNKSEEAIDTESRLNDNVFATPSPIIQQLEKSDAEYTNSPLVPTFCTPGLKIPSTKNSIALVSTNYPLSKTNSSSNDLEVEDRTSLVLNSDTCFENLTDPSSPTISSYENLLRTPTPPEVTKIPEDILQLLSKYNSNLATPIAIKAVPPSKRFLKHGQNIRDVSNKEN
inactive: ibrutinib 0.001 | [1] -0.032 | ralimetinib -0.021 | [2] -0.038 | [3] 0.007 | [4] 0.027 | [5] -0.011 | [6] 0.027 | [7] 0.025 | [8] -0.046 | vemurafenib 0.047 | [9] 0.011 | barasertib -0.062 | [10] 0.016 | volasertib 0.007 | [11] -0.018 | [12] -0.027 | [13] 0.023 | saracatinib 0.017 | sotrastaurin 0.028

SRP54 (UniProt P61011)
Chain of UniProt P61011 (P61011 whole entry, looked up): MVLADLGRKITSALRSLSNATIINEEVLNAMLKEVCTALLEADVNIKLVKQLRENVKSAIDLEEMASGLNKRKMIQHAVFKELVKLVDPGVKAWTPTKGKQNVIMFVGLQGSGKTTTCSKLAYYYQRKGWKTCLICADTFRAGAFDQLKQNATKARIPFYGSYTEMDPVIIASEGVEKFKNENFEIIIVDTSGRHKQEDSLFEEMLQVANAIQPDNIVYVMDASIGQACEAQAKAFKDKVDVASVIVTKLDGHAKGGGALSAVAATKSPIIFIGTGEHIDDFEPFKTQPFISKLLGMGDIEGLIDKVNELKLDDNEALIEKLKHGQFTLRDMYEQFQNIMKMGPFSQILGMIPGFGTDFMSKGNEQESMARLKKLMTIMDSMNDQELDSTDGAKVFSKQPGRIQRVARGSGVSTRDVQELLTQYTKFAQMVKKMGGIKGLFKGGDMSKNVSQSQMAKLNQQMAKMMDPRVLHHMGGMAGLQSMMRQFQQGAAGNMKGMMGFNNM
inactive: ibrutinib -0.039 | [1] -0.023 | ralimetinib 0.031 | [2] 0.015 | [3] 0.036 | [4] 0.034 | [5] -0.069 | [6] -0.021 | [7] 0.007 | [8] -0.009 | vemurafenib 0.02 | [9] -0.024 | barasertib 0 | [10] 0.068 | volasertib -0.024 | [11] 0.017 | [12] -0.059 | [13] 0.006 | saracatinib 0.043 | sotrastaurin 0.028

SYNE2 isoform 2 (UniProt Q8WXH0)
active: [12] -0.966
inactive: ibrutinib 0 | [1] -0.003 | ralimetinib 0.018 | [2] -0.076 | [3] -0.106 | [4] -0.153 | [5] -0.047 | [6] 0.04 | [7] -0.005 | [8] 0.006 | vemurafenib 0.009 | [9] 0.005 | barasertib 0.085 | [10] 0.004 | volasertib 0.065 | [11] -0.042 | [13] 0.371 | saracatinib -0.054 | sotrastaurin 0.035

SHC1 isoform 6 (UniProt P29353)
Chain of UniProt P29353 (P29353 whole entry, looked up): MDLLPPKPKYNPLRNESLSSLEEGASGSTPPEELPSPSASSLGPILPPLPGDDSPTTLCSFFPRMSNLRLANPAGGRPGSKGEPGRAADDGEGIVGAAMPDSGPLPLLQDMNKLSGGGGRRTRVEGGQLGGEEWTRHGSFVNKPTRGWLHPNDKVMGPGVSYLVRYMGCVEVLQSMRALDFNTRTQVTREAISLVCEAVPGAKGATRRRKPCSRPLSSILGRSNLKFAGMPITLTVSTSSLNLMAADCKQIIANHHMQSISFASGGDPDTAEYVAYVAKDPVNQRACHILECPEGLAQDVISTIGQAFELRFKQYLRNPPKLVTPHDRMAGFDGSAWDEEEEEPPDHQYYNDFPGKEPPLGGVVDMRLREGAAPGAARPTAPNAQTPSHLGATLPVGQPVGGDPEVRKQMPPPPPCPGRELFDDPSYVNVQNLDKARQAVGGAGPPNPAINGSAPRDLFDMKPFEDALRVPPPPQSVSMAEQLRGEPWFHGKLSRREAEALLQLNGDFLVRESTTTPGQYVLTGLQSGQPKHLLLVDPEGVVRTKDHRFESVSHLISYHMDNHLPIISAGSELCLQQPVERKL
active: [12] 0.635
inactive: ibrutinib 0.053 | [1] -0.007 | ralimetinib -0.02 | [2] -0.041 | [3] -0.007 | [4] -0.016 | [5] -0.006 | [6] -0.004 | [7] 0.002 | [8] -0.008 | vemurafenib 0.028 | [9] 0.003 | barasertib 0.008 | [10] -0.027 | volasertib 0.01 | [11] -0.035 | [13] -0.163 | saracatinib -0.007 | sotrastaurin 0.017

STK25 (UniProt O00506)
inactive: ibrutinib -0.021 | [1] 0.165 | ralimetinib -0.071 | [2] 0.007 | [3] -0.006 | [4] -0.02 | [5] -0.038 | [6] -0.042 | [7] 0.035 | [8] -0.025 | vemurafenib -0.018 | [9] -0.005 | barasertib 0.017 | [10] -0.034 | volasertib -0.078 | [11] -0.042 | [12] -0.037 | [13] 0.016 | saracatinib -0.026 | sotrastaurin 0.022
